High-throughput results as filed in PubChem.
This is a sample that favours compounds with a hit; in the whole collection about 3.9% have one here.
BoNT A protease: BoNT A light chain protease inhibition. multiplex microsphere protease substrate cleavage, flow cytometry. inhibition, % at 10 µM. 360,000 compounds, 0.17% hits
BoNT F protease: BoNT F light chain protease inhibition; Multiplex microsphere protease cleavage assay, flow cytometry; 360,000 compounds, 0.22% hits; inhibition, % at 10 µM; in the data active means inhibition above about 35%, passing the limit was not always enough; inconclusive means no clear call, values can overlap the other calls
CCHF vOTU inh: blocks the CCHF virus ovarian tumor domain protease. CCHFV vOTU protease, Pep-AMC fluorescence. inhibition, % at 11.5 µM. 370,000 compounds, 0.55% hits; in the data active means inhibition above about 30%
Anthrax LF prot: anthrax lethal factor protease inhibition. multiplex microsphere protease cleavage assay, LF. inhibition, % at 10 µM. P15917. AID 588501. 360,000 compounds, 0.12% hits
Target sequence (P15917 whole entry, looked up): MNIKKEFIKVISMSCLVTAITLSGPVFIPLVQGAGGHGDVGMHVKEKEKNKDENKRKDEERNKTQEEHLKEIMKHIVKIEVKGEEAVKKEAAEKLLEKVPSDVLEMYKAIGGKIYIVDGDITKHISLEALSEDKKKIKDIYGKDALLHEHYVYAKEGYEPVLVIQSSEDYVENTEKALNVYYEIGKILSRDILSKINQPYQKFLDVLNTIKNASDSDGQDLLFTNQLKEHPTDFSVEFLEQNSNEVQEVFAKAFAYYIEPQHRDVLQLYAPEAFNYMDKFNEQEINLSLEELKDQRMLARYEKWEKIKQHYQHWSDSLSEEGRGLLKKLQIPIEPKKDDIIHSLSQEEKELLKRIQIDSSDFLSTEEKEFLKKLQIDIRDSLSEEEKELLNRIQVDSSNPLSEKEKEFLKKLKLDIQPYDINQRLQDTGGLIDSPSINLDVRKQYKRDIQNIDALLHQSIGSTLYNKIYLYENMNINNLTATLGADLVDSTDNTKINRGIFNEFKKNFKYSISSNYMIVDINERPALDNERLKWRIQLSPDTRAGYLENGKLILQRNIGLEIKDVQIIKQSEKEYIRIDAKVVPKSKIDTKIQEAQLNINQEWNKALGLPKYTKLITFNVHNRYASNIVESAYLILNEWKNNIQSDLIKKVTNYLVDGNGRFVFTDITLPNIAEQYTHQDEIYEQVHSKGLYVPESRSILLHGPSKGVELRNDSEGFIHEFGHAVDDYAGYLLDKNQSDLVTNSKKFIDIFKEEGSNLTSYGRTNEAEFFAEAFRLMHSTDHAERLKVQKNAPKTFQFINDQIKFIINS
Autofluor counter: counter-screen for toxin protease inhibitors: compound fluorescence. compound autofluorescence counterscreen, microsphere flow cytometry; hits give high values. fluorescence intensity (concentration not given with the values). 360,000 compounds, 3.1% hits; in the data active means fluorescence intensity above about 16000; inconclusive means no clear call, values can overlap the other calls
SARS 3CLpro inh: SARS-CoV 3CLpro protease inhibition; P0C6X7; recombinant SARS-CoV 3CLpro, quenched FRET peptide cleavage; inhibition, % at 6 µM; 290,000 compounds, 0.14% hits; AID 1706; in the data active means inhibition above about 12%
Of the large screens only hits and unclear results are named; the others gave an inactive call. Unless noted, no stated cut-off is given here; in the data, active means inhibition above about 30%; inconclusive means no clear call, values can overlap the other calls; inactive means below that.

COc1ccccc1NC(=O)C1=C(C)Nc2nnnn2C1c1cc(Br)ccc1OC (centres undefined)	Autofluor counter 23731
C/C(CCc1ccc2c(c1)OCO2)=N\N=C1\NC(=O)CC(C(=O)Nc2ccc(Cl)cc2)S1 (centres undefined)	Autofluor counter 21037
COC(=O)[C@]12C[C@H](CC(=O)NCc3ccccc3)C(=O)N(CCC3=CCCCC3)C1=C[C@H](C1CCCC1)O[C@@H]2C	none (no result: BoNT A protease, BoNT F protease, Anthrax LF prot, Autofluor counter, SARS 3CLpro inh)
CCOc1cccc2sc(=NC(=O)c3ccc(S(=O)(=O)N4CCOCC4)cc3)n(C)c12	Autofluor counter 22851
Cc1cnc(NC(=O)CSc2nnc(Cc3ccccc3)n2C)s1	Autofluor counter 21335
Clc1cccc(OCCN2CCOCC2)c1	Autofluor counter 16577
Cc1c[nH]c2cccc(-c3cccc4ccccc34)c12	none (no result: BoNT A protease, BoNT F protease, Anthrax LF prot, Autofluor counter, SARS 3CLpro inh)
O=C(Nc1ccc(N2CCN(C(=O)c3ccccc3)CC2)cc1)c1cccs1	none
O=C1c2ccccc2C(=O)C12Cc1ccccc1N1CCN(c3ccccc3)CC12 (centres undefined)	none
O=C(NCc1cccnc1)Nc1cccc(NC(=O)NCc2cccnc2)c1	Autofluor counter 27382
O=C(c1cc(Cl)cc(Cl)c1)N1CC[C@H]2[C@H](CCCN2Cc2ccccc2)C1	none (no result: BoNT A protease, BoNT F protease, Anthrax LF prot, Autofluor counter, SARS 3CLpro inh)
Cc1ccc(NC(=S)N2CCN(S(C)(=O)=O)CC2)cc1	none
C=CCOC(=O)C1CC=CCC1C(=O)Oc1ccc(F)cc1F (centres undefined)	BoNT A protease inconclusive, Autofluor counter 24043
CC1CCN(S(=O)(=O)c2ccc3c(c2)CCN3C(=O)CCC(=O)O)CC1	Autofluor counter 21818
CCN1CCN(C(=O)c2cc(-c3cccnc3)nc3ccc(Br)cc23)CC1	BoNT A protease inconclusive, Autofluor counter 20068
CCCn1nc(NC(=O)c2cccs2)c2cc3ccccc3nc21	Autofluor counter 23719
O=C(NCc1ccncc1)/C(=C/c1cccc([N+](=O)[O-])c1)NC(=O)c1ccccc1	BoNT F protease 38.4
Cc1ccccc1C(=O)NNC1=NCCC1	Autofluor counter 17045
Nc1nc(NCc2ccccc2)nc(Nc2cccc(F)c2)c1[N+](=O)[O-]	Autofluor counter 22824
Cc1cc(C(=O)Nc2sc3c(c2C#N)CCC3)no1	Autofluor counter 22362
COc1ccc2c(c1)CNC2CS(=O)(=O)NCC(C)C (centres undefined)	none (no result: BoNT A protease, BoNT F protease, Anthrax LF prot, Autofluor counter, SARS 3CLpro inh)
O=C(CSc1nnc(-c2ccccn2)n1Cc1ccco1)Nc1ccc(Oc2ccccc2)cc1	none (no result: BoNT A protease, BoNT F protease, Anthrax LF prot, Autofluor counter, SARS 3CLpro inh)
CCN(CC)CCCN1C(=O)C(O)=C(C(=O)c2sc(C)nc2C)C1c1ccco1 (centres undefined)	Autofluor counter 19534
CCCCn1nnnc1C1c2ccccc2OCC(=O)N1Cc1ccc2c(c1)OCO2 (centres undefined)	none (no result: BoNT A protease, BoNT F protease, Anthrax LF prot, Autofluor counter, SARS 3CLpro inh)
C=CCN1[C@H](C)COc2cc(N3CCSCC3)ccc2S1(=O)=O	none (no result: BoNT A protease, BoNT F protease, Anthrax LF prot, Autofluor counter, SARS 3CLpro inh)
CCOC(=O)c1c(C)oc2c1c(C(c1cccnc1)N1CCCCC1)c(O)c1ccccc12 (centres undefined)	none
c1ccc(C2CC(c3ccccc3)n3ncnc3N2)cc1 (centres undefined)	none
CCOC(=O)N1CCN(C(=O)C2CCC(=O)N2C(C)C)CC1 (centres undefined)	Autofluor counter 22385
CCOC(=O)C1=C(C)N=C2SC(C(=O)OC)=CC(=O)N2C1c1cccc(OC)c1 (centres undefined)	Autofluor counter 19879
COc1cc(OC)c(-c2nnc(-c3ccc(OC)c(OC)c3OC)o2)cc1OC	Autofluor counter 23443
Brc1c(CSc2nncn2-c2ccccc2)nc2sccn12	Autofluor counter 19506
O=C(CN1C(=O)/C(=C\c2ccco2)SC1=S)Nc1ccc(O)cc1C(=O)O	CCHF vOTU inh 30.9
COc1ccc(C)cc1S(=O)(=O)N1c2ccccc2CC1C (centres undefined)	Autofluor counter 17618
COc1cc(CC(=O)OCC(=O)Nc2ccc3c(c2)OCCO3)cc(OC)c1OC	none
CCOC(=O)c1c(NC(=O)C(Sc2ccccc2)c2ccccc2)sc(C(N)=O)c1C (centres undefined)	Autofluor counter 23438
CCOC(=O)C1CCCn2c1nc1sc3c(c1c2=O)CCCC3 (centres undefined)	Autofluor counter 23606
CCn1cc(C(=O)C(F)(F)F)c2ccccc21	Autofluor counter 22281
Cc1ccc(C(=O)NC2CCN(S(=O)(=O)c3ccccc3)CC2)cc1	none
O=C(c1ccccc1C(F)(F)F)N1CCN(S(=O)(=O)c2ccccc2)CC1	Autofluor counter 19835
CC12C=CC3(CN(Cc4ccccc4)C(=O)C3C1C(=O)NC1CC1)O2 (centres undefined)	Autofluor counter 22134
CCN(Cc1ccccc1)C(=O)C1CCCN(c2ncccn2)C1 (centres undefined)	none (no result: BoNT A protease, BoNT F protease, Anthrax LF prot, Autofluor counter, SARS 3CLpro inh)
CCC1CCCCN1c1nc(-c2cccc(OC)c2O)nc2ccccc12 (centres undefined)	Autofluor counter 16896
Cc1cc(C(=O)Nc2sc3c(c2C#N)CCC(C)C3)no1 (centres undefined)	none
CCOc1ccccc1C1CC(=O)Nc2cc3c(cc21)OCCO3 (centres undefined)	Autofluor counter 16905
CCN(CC)c1ccc(N=Cc2ccc(N(CC)CC)cc2O)cc1	BoNT A protease inconclusive, Autofluor counter 22151
COCCN(CCOC)C(=O)[C@@H](Cc1ccccc1)NC(=O)[C@H]1O[C@@H](n2ccc(N)nc2=O)[C@H](O)[C@@H]1O	none (no result: BoNT A protease, BoNT F protease, Anthrax LF prot, Autofluor counter, SARS 3CLpro inh)
COC(=O)[C@]12C[C@H](CC(=O)NCc3cccs3)C(=O)N(CCc3ccc(OC)c(OC)c3)C1=C[C@H](COCc1ccccc1)O[C@@H]2C	none (no result: BoNT A protease, BoNT F protease, Anthrax LF prot, Autofluor counter, SARS 3CLpro inh)
CCOc1cc(C2C3=C(CCCC3=O)Nc3nc(C(=O)OC)nn32)ccc1OC (centres undefined)	Autofluor counter 22585
CCOc1cc(C(=O)N2CCN(C/C=C/c3ccccc3)CC2)cc(OCC)c1OCC	none
Cc1ccc(NC(=O)CSc2nnc(-c3cnccn3)n2Cc2ccco2)cc1	Autofluor counter 17381
CCCCOCCCNC(=O)C[C@H]1C[C@@]2(C(=O)OC)C(=C[C@H](C(C)C)O[C@@H]2C2CC2)N(CCc2ccc(OC)c(OC)c2)C1=O	none (no result: BoNT A protease, BoNT F protease, Anthrax LF prot, Autofluor counter, SARS 3CLpro inh)
Cn1c(C(=O)N2CCN(c3cccc(C(F)(F)F)c3)CC2)cc2sccc21	Autofluor counter 21909
O=C(Nc1ccccc1Oc1ccccc1)NC1CCCCN(Cc2ccc(Cl)cc2)C1=O (centres undefined)	none (no result: BoNT A protease, BoNT F protease, Anthrax LF prot, Autofluor counter, SARS 3CLpro inh)
CCOC(=O)c1c(C)c(C(=O)N2CCCCCC2)c(C)n1CC	BoNT A protease inconclusive, Autofluor counter 20617 (no result: CCHF vOTU inh)
O=[N+]([O-])c1cccc(OC[C@@H](O)CN2CCC(C(O)(c3ccccc3)c3ccccc3)CC2)c1	none (no result: BoNT A protease, BoNT F protease, Anthrax LF prot, Autofluor counter, SARS 3CLpro inh)
Cc1nnsc1C(=O)Nc1ccc(Cl)cc1	Autofluor counter 21839
Cc1ccnc(NC2(C(F)(F)F)N=C(c3ccccc3)NC2=O)c1 (centres undefined)	Autofluor counter 19679
C=CCN1C(=O)[C@H](CC(=O)NCCCOCCCC)[C@@]2(C(=O)OCC)CCCC=C12	none (no result: BoNT A protease, BoNT F protease, Anthrax LF prot, Autofluor counter, SARS 3CLpro inh)
CCn1c(=O)cc(OCC(=O)NCc2cccnc2)c2ccccc21	BoNT A protease inconclusive, Autofluor counter 23271
c1ccc(COCCN2CCN(CCOCc3ccccc3)CC2)cc1	Autofluor counter 16853 (no result: CCHF vOTU inh)
CSCCCNc1nc(C)nc2c1nnn2Cc1ccccc1	none (no result: BoNT A protease, BoNT F protease, Anthrax LF prot, Autofluor counter, SARS 3CLpro inh)
CC(=O)Nc1sc2c(c1C#N)CCCCC2	BoNT A protease inconclusive, Autofluor counter 23128
COc1ccc2c(c1)Cc1sc(NC(C)=O)nc1-2	CCHF vOTU inh 81
CC(C)(C)C(=O)OC12CCCN(C1)/C(=C/c1ccncc1)C2 (centres undefined)	none (no result: BoNT A protease, BoNT F protease, Anthrax LF prot, Autofluor counter, SARS 3CLpro inh)
CCn1c(CCNC(=O)c2cccs2)nnc1SCC(=O)Nc1ccc(Cl)cc1	BoNT A protease inconclusive, Autofluor counter 22204
